# Screening data as filed in PubChem BioAssay.
# ELG1 genotoxic: qHTS screen for small molecules that induce genotoxicity in human embryonic kidney (HEK293T) cells expressing luciferase-tagged ELG1; HEK293T ELG1-luciferase reporter, luminescence, 16 h; Potency, µM (top dose mostly 46 µM), for inactives: top-dose activity change, positive = activation, most hits filed as activators; actives 1.3% (n = 330,000); AID 504466, 2011; further: % of control where 0% means no effect; nearly all actives have a fitted effect of over 60% in size
#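 ELG1-luciferase HEK293T cells, 2,000/well; compound pinned in; 16 hr, 37 °C, 5% CO2; ONE-Glo, 30 min RT; luminescence on CCD imager.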
# Rab9 prom act: qHTS Assay for Rab9 Promoter Activators | Huh7 Rab9 promoter-luciferase reporter, luminescence, 24 h | actives 2.8% (n = 320,000) | AID 485297, 2010 | Potency, µM (doses to about 9.22 µM), without a hit: at the top dose activation, negative = inhibition, hits mostly activators; further: % of control where 0% means no effect; nearly all actives have a fitted effect of over 60% in size
#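 Luminescence from Amplite-detected luciferase (10 minutes, ambient) reports Rab9 promoter activation. Before that, stable Rab9-luciferase Huh7 cells (1500/well, reduced-serum OP-MEM I plus 10% FBS) were exposed to compound for 24 hours at 37C.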
# Luc counter: Counterscreen for Luciferase (Kinase-Glo TM) Inhibition; Luciferin 4-monooxygenase (Photuris pensylvanica), Q27757; Kinase-Glo luciferase, ATP luminescence, 8 min; Potency, µM (highest dose often 38.3 µM), inactives show at the top dose activity change, negative = inhibition, most hits filed as inhibitors; actives 0.28% (n = 200,000); AID 1379, 2008; further: on the % scale 0 is the no-effect control and ±100 the full control effect; nearly all actives have a fitted effect of over 60% in size
#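 Inhibition of Kinase-Glo luciferase light generation was assessed at 10 uM ATP in pH 7.2 imidazole buffer, with luminescence measured after eight minutes at ambient temperature.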
# NPC1 promoter act: qHTS Assay for NPC1 Promoter Activators. Potency, µM (top dose mostly 9.22 µM), inactives show top-dose activation, hits mostly activators. actives 2.4% (n = 320,000). Huh7 NPC1 promoter luciferase reporter, 24 h; further: % of control where 0% means no effect; nearly all actives have a fitted effect of over 60% in size
#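 Luciferase expression driven by the NPC1 promoter was measured in stably transfected Huh7 cells after a 24 h compound incubation, using a luciferase reagent and a luminescence read.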
# FLuc counter: qHTS profiling assay for firefly luciferase inhibitor/activator using purifed enzyme and Km concentrations of substrates (counterscreen for miR-21 project); Luciferin 4-monooxygenase (Photinus pyralis), P08659; purified FLuc, Km substrates, luminescence inhibition; Potency, µM (series often up to 57.5 µM), without a hit: at the top dose activity change, negative = inhibition, actives largely listed as inhibitors; actives 6.9% (n = 360,000); AID 588342, 2011;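 further: plate controls were vehicle for no effect and reference inhibitor for full effect; nearly all actives have a fitted effect of over 55% in size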
# Target sequence (P08659 whole entry, looked up): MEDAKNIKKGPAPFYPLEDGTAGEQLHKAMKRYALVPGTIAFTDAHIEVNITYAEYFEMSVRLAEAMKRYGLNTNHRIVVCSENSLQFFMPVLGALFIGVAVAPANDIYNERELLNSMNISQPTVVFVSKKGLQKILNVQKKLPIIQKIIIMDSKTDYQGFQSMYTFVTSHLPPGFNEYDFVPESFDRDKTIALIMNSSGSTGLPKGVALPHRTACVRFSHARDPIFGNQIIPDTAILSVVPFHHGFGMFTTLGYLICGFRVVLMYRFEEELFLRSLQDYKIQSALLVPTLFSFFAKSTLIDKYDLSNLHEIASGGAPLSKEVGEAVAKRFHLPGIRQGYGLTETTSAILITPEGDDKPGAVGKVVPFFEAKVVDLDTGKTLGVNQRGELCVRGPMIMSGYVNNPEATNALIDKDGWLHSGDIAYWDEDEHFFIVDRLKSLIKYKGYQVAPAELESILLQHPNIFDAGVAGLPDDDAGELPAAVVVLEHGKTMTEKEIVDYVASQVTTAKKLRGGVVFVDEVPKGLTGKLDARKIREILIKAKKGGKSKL
#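 Biochemical qHTS of compounds, final roughly 60 µM downward over six points, against 10 nM purified firefly luciferase using Km concentrations of substrates (10 uM D-luciferin, 10 uM ATP) in Tris acetate pH 7.5 buffer; luminescence output.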
# SMN2 splice up: qHTS Assay for Enhancers of SMN2 Splice Variant Expression; actives 2.8% (n = 210,000); HEK293 SMN2-luciferase splicing reporter, luminescence, 30-36 h; Potency, µM (top dose mostly 46.1 µM), for the others: top-dose activity change, positive = activation, usual class: activators; AID 1458, 2008; further: % of control where 0% means no effect; nearly all actives have a fitted effect of over 55% in size
#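 qHTS luciferase splicing reporter: luminescence rises when SMN2 exon 7 is included in transfected HEK293 cells. Compound exposure lasted 30-36 h at 37C, with 4.5 mM final sodium butyrate as control, followed by a ONE-Glo read.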
# Active calls of the source: *; ? = inconclusive; . = not tested or not shown; [ ] = another dose, or the depositor's remark. Sampled rows, rich in hits. Any-hit rate of the full collection: about 7.4%. The call rests on the fitted dose curve; in most records, active means well fitted curve in the direction sought with a large enough effect; inconclusive means small, poorly fitted or top-dose-only effect, or another doubt; inactive means no such curve, though single readings can be large; an effect the other way counts as inactive or inconclusive. Potency means the concentration at half of the fitted maximal effect.
SMILES,ELG1 genotoxic,Rab9 prom act,Luc counter,NPC1 promoter act,FLuc counter,SMN2 splice up
O=C(O)CCC(=O)N1CCN(c2nc3ccccc3s2)CC1,0%,2%,4%,0%,-6%,26%
CCC(C)c1ccc(NC(=O)c2ccco2)cc1 (stereo not given),0.58µM*,0.32µM*,.,0.14µM*,0.43µM*,.
N[C@@H](C(=O)O)c1cc(O)ccc1Cl,.,.,2%,.,.,.
Cc1ccccc1NC(=O)Cn1cnc2c(oc3nc4c(cc32)CCCC4)c1=O,6%,10%,.,1%,-14%,.
COCCCC1CCN(C(=O)c2cc(COc3cc(C)ccc3C)on2)CC1,?,3.5µM*,.,2.5µM*,12µM*,.
Cc1ccc(C)c(NC(=O)c2cc3ccccc3o2)c1,17%,4µM*,.,?,13µM*,.
Cc1cc(=O)n2nc(N3CCC(C(=O)Nc4c(C)cccc4C)CC3)sc2n1,.,.,.,.,0%,20%
CC1CCc2c(sc3nc(-c4cc5ccccc5oc4=O)nc(Cl)c23)C1 (stereo not given),.,.,.,.,2.4µM*,2%
COc1ccc(NC(=O)c2cc(F)cc(F)c2)cc1Cl,?,?,-7%,?,?,?
O=C(CSc1nnc2ccccn12)Nc1nsc(-c2ccccc2)n1,-2%,0%,-3%,11%,15µM*,11%
CC(=O)c1cccc(NS(=O)(=O)c2ccc(NC(=O)N3CCCCC3)cc2)c1,0%,-24%,.,-26%,0%,.
CCOC(=O)c1nc(N/N=C/c2ccccc2)sc1Br,2%,20%,.,21%,7.6µM*,.
COc1ccc(N2CCN(C(=O)CCCOc3cc(=O)n(C)c4ccccc34)CC2)cc1,0%,2%,-3%,-1%,3%,-8%
CN(C)c1ccc(C(=O)NCC2CCCO2)cc1 (stereo not given),?,28%,-4%,?,?,25µM*
CCOC(=O)c1sc(=NC(=O)CCSc2ccccc2)n(C)c1C,?,?,-2%,?,?,?
Cc1cc(Cl)ccc1NC(=O)c1ccc2c(c1)OCO2,?,3.5µM*,.,2.2µM*,12µM*,.
Clc1cccc(-c2ccc(CNCCCN3CCOCC3)o2)c1,0%,3%,6%,3%,-1%,.
COc1ccc(OC)c(NC(=O)CSC2=NCCS2)c1,-8%,-3%,0%,-2%,?,53%
Cc1onc(-c2ccc3c(c2)OCO3)c1-c1ccc2[nH]ccc2c1,15%,?,.,2%,0%,.
Cc1cc(C)c2c(N)c(-c3nc4ccccc4[nH]3)sc2n1,?,2.8µM*,2%,?,?,13µM*
Cc1ccc(Nc2ncc3c(n2)CC(C)(C)CC3=O)cc1,?,1.6µM*,3%,2.2µM*,12µM*,11µM*
Cc1c(NC(=O)c2ccc(Br)o2)cccc1C(=O)O,?,2.5µM*,-4%,?,21µM*,?
CCN(c1cccc(C)c1)S(=O)(=O)c1nnc(NC(=O)c2cccs2)s1,.,.,.,.,-14%,.
Oc1cccc2ccc(/C=C/c3ccccc3Cl)nc12,18µM*,4%,.,?,1.9µM*,.
COc1cc(/C=N/NC(=O)c2ccc3c(c2)OCCO3)c(Br)c(Br)c1O,9%,-1%,.,1%,9.5µM*,.
SMILES,ELG1 genotoxic,Rab9 prom act,Luc counter,NPC1 promoter act,FLuc counter,SMN2 splice up
O=C(COc1cccnc1[N+](=O)[O-])N1CCc2ccccc21,6%,17%,-2%,9%,-10%,25%
O=C(COc1ccc(F)cc1Cl)NC1CCCCCC1,?,2.2µM*,.,4µM*,8.5µM*,.
Cc1ccc(C(=O)Nc2nc(COc3ccccc3)cs2)s1,.,.,-1%,.,17µM*,-28%
O=C(Nc1ccc(-c2nc3ccccc3[nH]2)cc1)c1ccccc1NS(=O)(=O)c1ccc(F)cc1,0%,6%,-4%,-4%,?,-24%
CS(=O)(=O)N1CCc2cc(C(=O)Nc3cccc(F)c3)ccc21,.,.,.,.,?,11µM*
CCOC(=O)c1c(C)[nH]c(C)c1S(=O)(=O)NCC(=O)Nc1ccc(C)c(N(C)C)c1,.,.,.,.,6%,.
COc1cc2nc(N(C)CCCNC(=O)[C@@H]3CCCO3)nc(N)c2cc1OC,.,.,-2%[17.1 µM],.,.,0%[20.6 µM]
CCCC[C@H](CC)CN1CN(C[C@@H](CC)CCCC)CC(C)(N)C1,.,.,0%[17.1 µM],.,.,-23%[20.6 µM]
Cc1ccc(-c2noc(C3CCCN(C(=O)c4ccccc4Br)C3)n2)cc1 (stereo not given),10%,1%,.,15%,?,.
Cc1ccc(S(=O)(=O)N(C)C)cc1NC(=O)c1ccc2ccccc2n1,-6%,17%,.,14%,?,.
CCC(Cn1nnc2ccccc2c1=O)NC(=O)Nc1cc(OC)cc(OC)c1 (stereo not given),.,.,.,.,-8%,-2%
Clc1ccc(-c2cnnc(-c3ccccn3)n2)cc1,21µM*,.,.,.,.,.
CN(C)c1ccc(-c2cc(NCc3cccnc3)ncn2)cc1,.,.,-3%,.,.,10µM*
O=C(CNc1ccc2ccccc2c1)N/N=C/c1ccc(C(=O)O)cc1,3%,2%,1%,8%,27µM*,12%
O=C(Cn1nc(-c2ccccc2)nc(Cc2ccccc2)c1=O)Nc1ccccc1,.,.,.,.,-5%,.
CCOc1ccc2nc(NC(=S)N(C)C)sc2c1,0.37µM*,0.79µM*,-1%,0.71µM*,1.3µM*,4µM*
c1ccc(CN2CCN(c3nc4ccccc4s3)CC2)cc1,9.2µM*,0.71µM*,.,1.4µM*,2.7µM*,.
Cc1ccn2cc(-c3cc4ccccc4oc3=O)nc2c1,0.46µM*,0.28µM*,10µM*,0.32µM*,0.43µM*,.
COc1cc(C)c(Cl)cc1S(=O)(=O)NCCc1c(C)[nH]c2ccccc12,.,.,.,.,-1%,-8%
Cc1ccc(-n2c(=O)c3c4c(sc3n(CC(=O)Nc3ccccc3C)c2=O)CCCCC4)cc1C,.,.,.,.,-5%,12%
C/C(=N\NC(=O)c1cccs1)c1ccncc1,6%,2%,.,16%,.,.
CC(C)CNS(=O)(=O)c1cc(C(=O)N2CCOCC2)c(Cl)cc1Cl,-3%,-3%,-1%,-3%,6%,-4%
CCCCn1c(=O)nc2n(-c3ccc(Br)cc3)c3ccccc3cc-2c1=O,.,.,.,.,-4%,.
